For one assay, the target named is Albumin (Bos taurus) (UniProt P02769). Description: compounds binding labelled BSA control protein – biochemical, small-molecule microarray, Alexa647 label, 635/667 nm fluorescence, artefact control for SMM control protein annotation, profiling panel (AID 1118).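 Also: score merges 667 nm emission intensity and signal-to-noise per printed compound spot.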 Conditions: BSA-A647 binding, fluorescence 635 nm, higher = more signal.
Assay [1] can be described thus: probe aXIP binding to arrayed compounds – biochemical, NeuroSMM set, 635/667 nm fluorescence, primary screen (AID 1119).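 Also: probe is the protein aXip251-270 applied at 1 µg/mL to compound-printed slides; binding of probe to printed compounds measured as 667 nm fluorescence plus signal to noise.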 Conditions: small-molecule microarray, higher = more signal, called active from +8 up or from −8 down.
Assay [2] in a line: probe aNOTCH3 binding on compound microarray – biochemical, small-molecule microarray, 635/667 nm fluorescence, primary screen (AID 1120).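 Also: probe is a biotin-tagged antibody raised against NOTCH3 rather than NOTCH3 protein; score merges spot fluorescence near 667 nm with spot signal to noise.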 The note with it: higher = more signal.
A short description of assay [3]: probe aNOTCH2 binding on compound microarray – biochemical, small-molecule microarray, 635/667 nm fluorescence, primary screen (AID 1121).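 Also: score merges feature fluorescence read at 667 nm with its signal to noise.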 Conditions: higher = more signal.
Assay [4] concerns the target Carbonic anhydrase 2 (Homo sapiens) (UniProt P00918). Description: compounds binding carbonic anhydrase 2 – biochemical, small-molecule microarray, Alexa647-labelled CAII, profiling panel (AID 1122). Conditions: CAII-A647 binding fluorescence, higher = more signal.
The nature of assay [5]: COS7 lysate on small-molecule microarray, probe aHis, 635 nm (AID 1123).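 Also: z-score combines 667nm fluorescence intensity with signal-to-noise per printed compound spot.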 Conditions: COS7 cell lysate, fluorescence, higher = more signal.
Assay [6] is described as follows: probe aLAP1 signal on lysate-treated microarray – cell lysate, small-molecule microarray, COS7 lysate, primary screen (AID 1124).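 Also: lysate comes from COS7 cells expressing LAP1 and is applied at 0.3 µg/mL; score merges spot fluorescence near 667 nm with signal-to-noise over triplicate slides.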 The note with it: probe aLAP1, fluorescence, higher = more signal.
The subject of another assay is Sam68 (KHDRBS1). Description: compounds binding KHDRBS1 protein – biochemical, small-molecule microarray, 635 nm fluorescence, primary screen (AID 1125).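 Also: score merges 667 nm channel intensity with signal to noise over triplicate slides.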 Conditions: higher = more signal.
Assay [7] relates to Chordin-like protein 2 (CHRDL2). Kind of assay: compounds binding chordin-like 2 – biochemical, small-molecule microarray, 635 nm fluorescence, primary screen (AID 1126).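 Also: printed compound slides probed with Chrdl2 protein at 4 µg/mL for 1 h at 4 C; score merges 667 nm emission intensity with signal to noise over three replicate slides.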 Conditions: fluorescence 635 nm, higher = more signal.
Assay [8] deals with Concanavalin-A (Canavalia ensiformis) (UniProt P02866). Kind of assay: compounds binding concanavalin A lectin – biochemical, small-molecule microarray, Alexa647 label, 635 nm, artefact control for SMM control protein annotation, primary screen (AID 1127).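 Also: z combines 667 nm emission intensity with signal-to-noise across three replicate slides.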 Conditions: ConA-A647 binding fluorescence, higher = more signal.
The nature of assay [9]: compounds binding Alexa647 anti-His antibody – biochemical, small-molecule microarray, 635 nm fluorescence, artefact control for SMM control protein annotation, primary screen (AID 1128).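 Also: score merges feature fluorescence with signal-to-noise for each printed compound spot.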 The note with it: higher = more signal.
Assay [10] has as its system Human papillomavirus type 1a E7 protein (residues 1-88). Description: HPV1a E7 small-molecule binders, primary screen, biochemical, small-molecule microarray, residues 1-88, 635 nm (AID 1129). Conditions: small-molecule microarray binding, fluorescence 635 nm; higher = more signal.
Assay [11] concerns the target Focal adhesion kinase 1 (Homo sapiens) (UniProt Q05397). Description: PTK2 protein binding on printed compound slides – biochemical, small-molecule microarray, 635/667 nm fluorescence, BSA, DTT, primary screen (AID 1130).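 Also: composite of spot emission at 667 nm and signal to noise over triplicate slides.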 Conditions: 635 nm fluorescence, higher = more signal.
Assay [12] has as its system Fibrinogen (Alexa647-labelled). Description: Alexa647-fibrinogen binding to printed small molecules – biochemical, small-molecule microarray, 635/667 nm fluorescence, artefact control for SMM control-protein annotation, profiling panel (AID 1131).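 Also: z-score merges 667 nm fluorescence with per-spot signal-to-noise over triplicate slides.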 Conditions: fibrinogen-A647 binding fluorescence, higher = more signal.
The target in assay [13] is Follistatin (Homo sapiens) (UniProt P19883). Description: FST protein binding to printed compounds – biochemical, small-molecule microarray, 635/667 nm fluorescence, primary screen (AID 1132). Conditions: 635 nm fluorescence, higher = more signal.
Assay [14] has as its target Fibroblast growth factor 2 (Homo sapiens) (UniProt P09038). Kind of assay: basic fibroblast growth factor binding to printed compounds – biochemical, small-molecule microarray, 635/667 nm fluorescence, primary screen (AID 1133). Conditions: FGF2, fluorescence 635/667, higher = more signal.
Assay [15] is described as follows: JC-1 mitochondrial potential readout, lung cancer cells – cell-based, A549, JC-1 fluorescence, basal, 24 h, 100 nL, profiling panel (AID 1138).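 Also: A549 lung adenocarcinoma cells under basal conditions with no added stimulus; test concentration not given here.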 Conditions: higher = more signal.
The subject of the next assay is Lefty1. Description: Lefty1 protein binding to printed compounds – biochemical, small-molecule microarray, 635/667 nm fluorescence, primary screen (AID 1139). Conditions: fluorescence 635/667, higher = more signal.
Assay [16] deals with wheat germ agglutinin (Triticum aestivum), Alexa647-labelled. Kind of assay: Alexa647-WGA lectin binding to printed small molecules – biochemical, small-molecule microarray, 635/667 nm fluorescence, artefact control for SMM control-protein annotation, profiling panel (AID 1140).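 Also: score merges 667 nm feature emission with signal to noise over triplicate slides.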 The note with it: WGA-A647 binding, 635 nm fluorescence, higher = more signal.
For assay [17], the target named is Luciferin 4-monooxygenase (Photinus pyralis) (UniProt P08659). Description: inhibition of purified Photinus pyralis luciferase – biochemical, luminescence, purified enzyme, 2006 set, primary screen (AID 1141).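 Also: cell-free assay with purified firefly luciferase at 100 ng per well in PBS; test concentration not given here.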 The note with it: purified firefly luciferase, SteadyGlo luminescence, 30 min; higher = more signal, called active from +8 up or from −8 down.

The source made the active and inactive calls.

Sequence of Fibroblast growth factor 2 (Homo sapiens) (P09038 whole entry, looked up): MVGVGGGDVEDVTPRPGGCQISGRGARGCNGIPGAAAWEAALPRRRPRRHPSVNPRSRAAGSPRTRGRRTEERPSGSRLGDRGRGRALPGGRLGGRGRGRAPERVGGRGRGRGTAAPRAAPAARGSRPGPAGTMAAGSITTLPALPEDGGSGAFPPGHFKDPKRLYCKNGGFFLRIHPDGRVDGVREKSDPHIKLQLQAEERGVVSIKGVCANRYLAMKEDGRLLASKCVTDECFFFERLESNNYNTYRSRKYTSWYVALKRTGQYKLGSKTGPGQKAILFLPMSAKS
Sequence of Albumin (Bos taurus) (P02769 whole entry, looked up): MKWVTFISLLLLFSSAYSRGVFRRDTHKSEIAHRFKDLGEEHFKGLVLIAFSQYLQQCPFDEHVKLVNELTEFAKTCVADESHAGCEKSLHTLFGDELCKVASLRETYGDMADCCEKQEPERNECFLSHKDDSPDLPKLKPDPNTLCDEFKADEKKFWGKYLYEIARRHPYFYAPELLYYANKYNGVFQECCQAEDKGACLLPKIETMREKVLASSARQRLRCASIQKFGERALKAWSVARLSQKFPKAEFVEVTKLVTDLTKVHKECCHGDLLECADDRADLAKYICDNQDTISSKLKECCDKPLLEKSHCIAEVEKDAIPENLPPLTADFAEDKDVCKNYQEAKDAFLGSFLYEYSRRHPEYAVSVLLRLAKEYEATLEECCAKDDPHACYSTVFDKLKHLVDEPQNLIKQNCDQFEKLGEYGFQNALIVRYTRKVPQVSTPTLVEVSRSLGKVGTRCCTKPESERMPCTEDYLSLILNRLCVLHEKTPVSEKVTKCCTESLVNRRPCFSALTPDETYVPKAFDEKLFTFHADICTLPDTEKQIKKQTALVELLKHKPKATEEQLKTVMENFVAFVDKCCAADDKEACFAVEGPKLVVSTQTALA
Sequence of Focal adhesion kinase 1 (Homo sapiens) (Q05397 whole entry, looked up): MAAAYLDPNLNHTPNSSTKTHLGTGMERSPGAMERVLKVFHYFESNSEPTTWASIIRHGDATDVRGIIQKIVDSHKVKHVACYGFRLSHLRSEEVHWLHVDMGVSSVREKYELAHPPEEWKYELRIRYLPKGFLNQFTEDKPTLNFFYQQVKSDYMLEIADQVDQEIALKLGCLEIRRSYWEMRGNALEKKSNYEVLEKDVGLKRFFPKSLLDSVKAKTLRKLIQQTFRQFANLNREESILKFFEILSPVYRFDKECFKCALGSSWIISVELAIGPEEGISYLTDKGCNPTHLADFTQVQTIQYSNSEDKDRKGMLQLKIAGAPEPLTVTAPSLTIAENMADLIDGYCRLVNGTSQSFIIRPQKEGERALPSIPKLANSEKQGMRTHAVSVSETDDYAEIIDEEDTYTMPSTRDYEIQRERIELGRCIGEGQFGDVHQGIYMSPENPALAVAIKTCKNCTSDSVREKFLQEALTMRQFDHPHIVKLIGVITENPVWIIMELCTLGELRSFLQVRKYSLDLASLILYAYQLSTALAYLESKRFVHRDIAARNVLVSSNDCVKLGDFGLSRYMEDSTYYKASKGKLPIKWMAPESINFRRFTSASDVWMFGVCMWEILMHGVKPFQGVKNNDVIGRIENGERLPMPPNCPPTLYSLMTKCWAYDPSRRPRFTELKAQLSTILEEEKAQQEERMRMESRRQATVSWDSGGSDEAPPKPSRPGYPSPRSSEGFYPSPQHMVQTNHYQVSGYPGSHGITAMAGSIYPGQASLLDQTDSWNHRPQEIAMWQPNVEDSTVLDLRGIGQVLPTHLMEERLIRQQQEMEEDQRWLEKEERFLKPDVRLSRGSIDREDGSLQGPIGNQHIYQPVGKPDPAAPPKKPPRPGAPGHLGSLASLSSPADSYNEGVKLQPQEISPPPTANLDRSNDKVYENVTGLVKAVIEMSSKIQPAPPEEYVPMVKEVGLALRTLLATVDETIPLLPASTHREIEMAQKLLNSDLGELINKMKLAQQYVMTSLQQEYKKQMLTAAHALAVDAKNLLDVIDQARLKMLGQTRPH
Sequence of Luciferin 4-monooxygenase (Photinus pyralis) (P08659 whole entry, looked up): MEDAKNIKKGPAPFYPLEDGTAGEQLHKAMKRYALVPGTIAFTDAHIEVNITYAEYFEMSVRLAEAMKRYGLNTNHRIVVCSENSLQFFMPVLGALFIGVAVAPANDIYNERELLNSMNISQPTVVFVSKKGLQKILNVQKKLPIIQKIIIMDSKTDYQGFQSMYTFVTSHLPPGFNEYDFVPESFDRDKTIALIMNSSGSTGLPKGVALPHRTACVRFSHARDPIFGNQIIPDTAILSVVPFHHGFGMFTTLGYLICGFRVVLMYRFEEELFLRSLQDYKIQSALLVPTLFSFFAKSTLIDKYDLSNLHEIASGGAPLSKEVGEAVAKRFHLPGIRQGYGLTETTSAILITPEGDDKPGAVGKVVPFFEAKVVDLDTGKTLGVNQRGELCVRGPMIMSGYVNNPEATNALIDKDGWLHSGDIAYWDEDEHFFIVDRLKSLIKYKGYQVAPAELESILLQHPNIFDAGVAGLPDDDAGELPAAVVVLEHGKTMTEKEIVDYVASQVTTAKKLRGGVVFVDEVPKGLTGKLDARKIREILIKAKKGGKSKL
Sequence of Follistatin (Homo sapiens) (P19883 whole entry, looked up): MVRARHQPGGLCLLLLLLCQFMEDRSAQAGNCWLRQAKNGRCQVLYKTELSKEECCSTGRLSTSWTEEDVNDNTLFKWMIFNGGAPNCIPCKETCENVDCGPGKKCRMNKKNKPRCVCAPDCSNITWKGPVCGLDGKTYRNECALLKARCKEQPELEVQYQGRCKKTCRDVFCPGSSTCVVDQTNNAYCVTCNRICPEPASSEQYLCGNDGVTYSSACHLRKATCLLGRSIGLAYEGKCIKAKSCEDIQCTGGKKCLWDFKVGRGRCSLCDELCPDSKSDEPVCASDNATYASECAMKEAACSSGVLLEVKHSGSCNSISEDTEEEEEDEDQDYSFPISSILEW
Sequence of Concanavalin-A (Canavalia ensiformis) (P02866 whole entry, looked up): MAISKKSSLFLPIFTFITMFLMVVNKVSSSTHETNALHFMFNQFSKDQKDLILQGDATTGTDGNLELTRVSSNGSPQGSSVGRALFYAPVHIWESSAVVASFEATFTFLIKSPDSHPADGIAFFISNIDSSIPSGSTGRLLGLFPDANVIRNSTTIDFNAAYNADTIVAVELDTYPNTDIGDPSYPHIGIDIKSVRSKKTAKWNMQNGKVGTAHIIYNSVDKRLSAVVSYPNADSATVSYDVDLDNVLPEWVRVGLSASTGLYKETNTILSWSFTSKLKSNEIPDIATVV

Regarding `CC(C)N1CC=CC23O[C@@H]4/C=C\CCCOC(=O)C4[C@H]2C(=O)N(C(C)CO)[C@@H]3C1=O` (stereo not given in full), the composite z-score with Albumin (Bos taurus) is -0.446; in assay [2] it was -0.24; in [3], -0.177; in assay [4] it was 0.913; in [5], 0.17; in assay [6], -0.443. For the same compound, the composite z-score in the assay on Sam68 (KHDRBS1) is -0.222; in assay [7], -0.956; in assay [8], -0.313; in assay [9] it was -0.201; in assay [10], -0.829; in assay [11] it was -0.246. For the same compound, the composite z-score is -1.91 in assay [12]; -0.755 in assay [13]; -1.31 in assay [14]; -0.246 in the assay with Lefty1; 0.33 in [16]. In addition, the composite Z-score in [1] was 0.0835 (inactive). For the same compound, the z-score in assay [15] was 0.0728; in [17] it was 0.281 (inactive).

On to `COC(=O)[C@@]1(Cc2ccc(F)cc2)[C@H]2c3cc(C(=O)N4CCCC4)n(Cc4ccc(OC(F)(F)F)cc4)c3C[C@H]2CN1C(=O)c1ccccc1`, for which the composite z-score is 0.435 in the assay with Albumin (Bos taurus); 0.0026 in assay [2]; -0.0108 in assay [3]; 0.861 in assay [4]; 1.96 in assay [5]; 0.32 in assay [6]. Besides, the composite z-score in the assay on Sam68 (KHDRBS1) is -0.701; in assay [7] it was -0.0979; in assay [8], -0.484; in assay [9], -0.509; in [10], 1.05; in [11], 0.415. The composite z-score in [12] is -0.276; in assay [13] it was -0.752; in [14], -0.685; in the assay on Lefty1, -1.69; in assay [16] it was 0.135. For the same compound, the composite Z-score in assay [1] is -0.328 (inactive). The z-score is 0.559 in assay [15] and 1.38 (inactive) in assay [17].

Regarding `O=C(NCC(F)(F)F)[C@@H]1c2ccccc2C(=O)N(Cc2cc(C(F)(F)F)cc(C(F)(F)F)c2)[C@H]1c1ccc(CO)cc1`, the composite z-score with Albumin (Bos taurus) was 0.195; in [2], -0.154; in assay [3], -0.0984; in assay [4], 0.207; in [5], 0.729; in assay [6] it was 0.158. In addition, the composite z-score in the assay on Sam68 (KHDRBS1) is 0.178; in [7] it was 0.0632; in assay [8] it was 0.209; in [9], 3.22; in [10], 0.0165; in assay [11] it was 0.246. In addition, the composite z-score was -0.0773 in [12]; 0.647 in assay [13]; 0.295 in assay [14]; -0.26 in the assay on Lefty1; -0.352 in assay [16]. Moreover, in assay [1], the composite Z-score was -0.368 (inactive). For the same compound, the z-score in [15] was 1.89; in [17], 0.839 (inactive).

As to `CN(C)CCCCNC(=O)[C@H]1C[C@H]2C(=O)N[C@@H](CCCCN(C)C)C(=O)N2[C@H]1c1ccc(O)cc1`, the composite z-score in the assay with Albumin (Bos taurus) is -0.155; in assay [2], -0.0918; in assay [3], -0.0262; in assay [4], 0.518; in [5], -0.28; in [6], 0.224. Moreover, the composite z-score in the assay on Sam68 (KHDRBS1) was -0.093; in assay [7] it was 1.15; in assay [8], 0.224; in assay [9] it was 1.01; in assay [10], -0.102; in assay [11], 0.129. Besides, the composite z-score is -0.803 in assay [12]; 1.19 in [13]; 0.988 in assay [14]; 0.754 in the assay with Lefty1; 0.0466 in assay [16]. In addition, the composite Z-score in assay [1] was 0.151 (inactive). The z-score was -0.0458 in assay [15] and 0.47 (inactive) in [17].

With `COc1cc2c(cc1O)C(C)N(Cc1sc3ccccc3c1Cl)CC2` (stereo not given), the composite z-score was 1.01 with Albumin (Bos taurus); -0.014 in assay [2]; -0.0158 in assay [3]; 0.937 in [4]; 0.477 in assay [5]; -0.181 in assay [6]. Further, the composite z-score with Sam68 (KHDRBS1) was -1.44; in [7], -1.9; in [8], -1.53; in [9], -0.119; in assay [10] it was -1.14; in [11], -0.439. Moreover, the composite z-score in [12] is -2.68; in assay [13], -0.678; in [14], -1.11; with Lefty1 it was -1.44; in [16] it was 0.358. The composite Z-score in assay [1] was -0.768 (inactive). Moreover, the z-score was 0.218 in assay [15] and 1.39 (inactive) in assay [17].

For the compound `COCCOC(=O)N1C(=O)[C@@]2(c3cc(C#CC4=CCCCC4)ccc31)[C@H](C(=O)N1CCCCCCC1)[C@H]1C(=O)O[C@H](c3ccccc3)[C@H](c3ccccc3)N1[C@@H]2c1ccccc1OCCO`, the composite z-score turned out to be 0.321 with Albumin (Bos taurus); 0.733 in assay [2]; 0.0596 in [3]; 0.522 in assay [4]; 1.58 in assay [5]; 1.2 in assay [6]. For the same compound, the composite z-score stood at 1.3 with Sam68 (KHDRBS1); 0.6 in assay [7]; 1.11 in assay [8]; 0.316 in assay [9]; 1.19 in assay [10]; 0.391 in assay [11]. Also, the composite z-score came to 0.461 in assay [12]; 1.42 in assay [13]; 0.679 in assay [14]; 1.01 in the assay with Lefty1; 0.275 in [16]. Besides, the composite Z-score in assay [1] is 0.496 (inactive). Moreover, the z-score is -1 in assay [15] and 0.104 (inactive) in [17].

(Values after PubChem BioAssay.)
